Unmarked numbers belong to inactive results. Calls of active or inactive are those of the source. Cut-off read from the data, not from the text of the source: active = inhibition above about 30%; inactive = the rest.

The nature of this test: growth suppression of yeast trafficking mutant, preliminary HTS, modulators of trafficking downstream of Golgi apparatus project, 1536-format plate, OD 615 nm (AID 637). The following applies: yeast transport mutant growth, absorbance 615 nm, 18 h; hits give high values.
As a reminder, the inhibition is the relative decrease from the control value, in per cent. With `CCOC(=O)c1cccc(NC(=O)CSc2nc3ccccc3c(=O)n2CC)c1`, the inhibition is 0.48%.
Then `Cc1cc(C)n(-c2nc3nonc3nc2-n2nc(C)cc2C)n1`, with -3.17%; and `COc1ccc(C)cc1S(=O)(=O)N(CC(=O)O)c1ccccc1`, with 4.75%.
The result for `COc1cc(OC)cc(C(=O)N2CCN(C(=O)c3ccc(OC)c(OC)c3)CC2)c1` reads -6.45%; that for `Cc1cccc(-c2nc(CN3CCCC(C(=O)NC4CCCC4)C3)c(C)o2)c1` (stereo not given), 2.9%; that for `CCOc1ccccc1OCC(=O)Nc1nnc(COC)s1`, 10.7%.
The result for `CC(=O)OCC1OC(c2ccccc2)C(OC(C)=O)C(OC(C)=O)C1OC(C)=O` (stereo not given) reads -3.83%; that for `COc1ccc(-c2nnc(SCC(=O)Nc3ccc(Cl)cc3)n2C)cc1`, -9.21%; that for `Cc1sc2c(c1C)CN(C1CC(C)(C)NC(C)(C)C1)CN2C(=O)c1ccco1`, 1.8%.
As for `C=C(c1cccc2ccccc12)P(=O)(O)O`, the inhibition was 4.75%.
For `CS(=O)(=O)C1=C(O)C(=O)N(c2ccccc2)C1c1ccccc1` (stereo not given), the inhibition is 0.33%.
The result for `CCCN1CCN(CCCNC(=O)C2CCCN(c3nc4ccc(OCC)cc4s3)C2)CC1` (stereo not given) reads 0.83%; that for `CC(=O)Nc1ccc(Cl)cc1C(=O)O`, -1.29%; that for `Cc1nc2ccccc2c2c1C(=O)N(CCC1=CCCCC1)C2=O`, -1.17%.
On to `COc1ccc(-c2noc(-c3ccccc3C(=O)NCc3ccco3)n2)cc1`, for which the inhibition is -5.24%.
For `COc1cccc(OC)c1C(=O)Nc1ccc(CN2CCCCC2)cc1`, the inhibition is -2.06%.
The result for `CCOC(=O)C1=C(C)N=C2SCCC(=O)N2C1c1cc(Br)ccc1OC` (stereo not given) reads 0%.
Consider `Cc1ccc2cc3cc(C(=O)N4CC(C)CC(C)C4)oc3nc2c1` (stereo not given), for which the inhibition is -6.35%.
Take `COC(=O)C1=C(C)OC(N)=C(C#N)C1c1c(C)nn(-c2ccccc2)c1Cl` (stereo not given): the inhibition was 16.6%.
The result for `COCC(=O)N(Cc1cc2cc(OC)ccc2[nH]c1=O)c1ccccc1` reads -6%.
The result for `O=C(COc1ccccc1)N1CCN(C(=O)c2cccc(F)c2)CC1` reads 6.72%; that for `O=C(CCCCC(=O)NCc1cccs1)NCc1cccs1`, -7.42%; that for `Cc1ccc(Cn2c(C(=O)NCCCN3CCOCC3)cc3sccc32)cc1`, -1.27%.
Turning to `CCC(=O)N1CCNC(=O)C1CC(=O)Nc1ccc(C)c(Cl)c1` (stereo not given), the inhibition was -0.48%.
`O=C1CSC(c2cn(-c3ccccc3)nc2-c2ccccc2)N1Cc1ccco1` (stereo not given): the inhibition is 3.55%.
Turning to `COc1ccc(-c2cc(C(=O)Nc3ccc(C)cc3)no2)cc1`, the inhibition was 41% (active).
As to `CCn1nnc(NC(=O)c2cc3ccccc3o2)n1`, the inhibition is -9%.
The result for `O=C(NCC(=O)N(c1cnc2ccccc2c1)C(C(=O)NC1CCCC1)c1ccncc1)c1ccco1` (stereo not given) reads 13.4%; that for `CCOC(=O)Nc1ccc(OC)cc1S(=O)(=O)N1CCCCC1`, -1.8%.
For the molecule `CCN(CC)CCN1C(=O)C(=O)/C(=C(/O)c2c(C)[nH]c(C(=O)OC)c2C)C1c1ccccc1OC` (stereo not given), the inhibition was -4.5%.
Regarding `Cc1cc(Nc2ccccc2)n(CCC#N)n1`, the inhibition is 7.7%.
Then `Cc1cc(C)n(-c2nc3c(c(=O)n(Cc4ccc(Cl)c(Cl)c4)c(=O)n3C)n2C)n1`, with -3.65%; and `CCN(Cc1cc2cc(OC)ccc2[nH]c1=O)C(=O)Cc1ccc(OC)cc1`, with -3.44%.
Then `COc1cccc(CNC(=O)C2CCN(C(=O)N(C)C)CC2)c1`, with 11.8%; and `CCSc1cc(C2C(C(=O)OC)=C(C)NC3=C2C(=O)CCC3)c(C)o1` (stereo not given), with 3.93%.
The result for `Cc1ccc2nc(NC(=O)C3CCCN(S(=O)(=O)c4cnc[nH]4)C3)sc2c1` (stereo not given) reads -3.11%.
Regarding `C=CCn1c(SCc2ccc(C#N)cc2)nnc1-c1cccc(Cl)c1`, the inhibition is -0.17%.
The result for `C=CCn1c(SCC(=O)Nc2ccccc2OC)nnc1-c1ccco1` reads 2.9%.
The result for `COCCNC(=O)C(c1ccc(O)cc1)N(Cc1ccco1)C(=O)CCC(=O)Nc1nccs1` (stereo not given) reads -6.23%.
For the molecule `Cc1cc(C)c(OCC(=O)Nc2ccc3c(c2)OCO3)cc1C`, the inhibition is -11.4%.

The values above are taken from PubChem BioAssay.
